Results: PubChem BioAssay (NCI)
This is part of a sample that, as a whole, favours compounds with a hit. Of some 83,000 tested, about 20% had one in any assay.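 The test compound was applied at a single concentration to cells in 96-well plates for 48 hours, and percent growth was recorded.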 Values without a mark were called inactive. The source made the active and inactive calls.

These compounds were tested on SK-MEL-5 melanoma (assay: NCI-60 one-dose screen, 48 h (100 = growth as untreated, 0 = no growth, -100 = all killed)). Details: 10 µM unless noted.
Method: Growth inhibition of the SK-MEL-5 human tumor cell line is measured as a screen for anti-cancer activity. Cells are grown in 96 well plates and exposed to the test compound for 48 hours. Compounds are tested at a single concentration, which is 10^-5 M for most compounds. The reported endpoint is percent growth (GI% or GIPRCNT), where numbers from 0 - 100% represent growth inhibition, and numbers from -100% - 0 represent cell death. For example, a value of 40 represents 60% growth inhibition. A value of 0 means no net growth occurred over the course of the experiment. A value of -40 indicates 40% of cells at the beginning of the experiment died by the end of the experiment. A value of -100 means all cells are dead at the end of the experiment.
NCI-60 Human Tumor Cell Lines Screen was performed using the standard one-dose NCI protocol, which is described in more detail at https://dtp.cancer.gov/discovery_development/nci-60/default.htm.
Compounds with GIPRCNT values below 10 were considered active. Activity score was based on GIPRCNT using the following formula: […]
Score is 0 for GIPRCNT values of 100 or above, 50 for GIPRCNT values of 0, and 100 for GIPRCNT values of -100.

Structure (SMILES) | growth
O=S(=O)(Nc1ccc(Cl)c(Cl)c1)c1ccc(-c2cnc(C3CC3)o2)cc1 | 25%
COc1ncc(F)c(OC)n1 | 97.5%
COc1cccc(-c2ccc3c(c2)C2CCN(Cc4ccccc4)C3C2)c1 (stereo not given) | 99.4%
Cc1nc2cc(Nc3nc(N4CCCCC4)nc(N4CCOCC4)n3)ccc2n1Cc1ccccc1 | 54.9%
COc1ccc(-c2c3c(N)c4c(nc3nc3c2c(C)nn3-c2ccccc2)CCCCC4)cc1 | 90.6%
Oc1ccc2ccccc2c1C1NN=C(c2ccccc2)S1 (stereo not given) | 11.6%
O=C(Nc1ccc(Cl)c(Cl)c1)OCn1ncc2ccc([N+](=O)[O-])cc21 | 95.7%
O=C(CC(O)c1ccccc1)Nc1ccccn1 (stereo not given) | 116%
O=[N+]([O-])c1ccc(C=C2C(Cl)=C(Cl)C(Cl)=C2Cl)cc1 | 121%
O=c1[nH]c(=O)n(Cc2ccc(F)cc2)cc1F | 104% [50 µM]
Cc1ccc(S(=O)(=O)N2CCc3ccc(O)c4c3C2Cc2cc(Cl)ccc2-4)cc1 (stereo not given) | 52.8%
COc1ccc(C(=O)COc2cccc(/C=C3\CSc4ccc(C)cc4C3=O)c2)cc1 | 88.2%
O=c1c2cc(F)ccc2oc2c(NCCNCCO)nc3ccccc3c12 | 61.6%
C(=C\c1ccccc1)/CN1CCN(C(c2ccccc2)c2ccccc2)CC1 | 95.5%
O=C(CCc1nnc2sc(/C=C\c3ccccc3)nn12)c1nc2ccccc2[nH]1 | 75.9%
COc1nc2c(cc1S(=O)(=O)c1ccccc1)CCc1c-2cnn1-c1ccccc1Cl | 68%
COc1cccc(C2C3=C(COC3=O)N(CCO)c3cc4c(cc32)OCO4)c1 (stereo not given) | 30.8%
Cc1cc(Cl)c2c(Cl)ccc(Cl)c2n1 | 102%
Cc1c(C)n(CC(O)CNC2CCCCC2C)c2ccccc12 (stereo not given) | -86.2% (active)
Nc1cc2[nH]c(=O)c3ccccc3c2cc1Br | 67.2%

Structure (SMILES) | growth
O=C1/C(=C/c2ccc(Cl)cc2)N=C(c2ccccc2)N1CCc1cccs1 | 84.7%
COc1cc(/C=N/NC(=O)c2cnn3c2NC(c2ccccc2)C3)cc(OC)c1OC (stereo not given) | 50.4%
Cn1c2c(cc(S(=O)(=O)c3ccccc3)c1=O)CCc1c-2cnn1-c1cccc(Cl)c1 | 83.3%
Oc1ccc(Cl)cc1CNc1nc2ccccc2[nH]1 | 49%
Cc1nc(-c2ccccc2)cc2c(O)c(C(=O)N/N=C/Cc3ccccc3)[nH]c(=O)c12 | 107%
O=c1c2c(=NCCN3CCCC3)cc3c(=O)n(CCCN4CCOCC4)c(=O)c4ccc(c(O)n1CCCN1CCOCC1)c2c4-3 | -14.9% (active)
CSC1=CC(=O)c2ccccc2C1=O | 89.4%
CCCCC(CCCC)(S(=O)(=O)CC)S(=O)(=O)CC | 98%
Nc1cc(Br)c(-c2nnc(CCC(=O)c3nc4ccccc4[nH]3)o2)c(Br)c1 | 47.7%
O=c1oc2ccccc2cc1-c1csc(N/N=C/c2cc3ccccc3nc2Cl)n1 | 98.4%
C=C(C)COC(=O)c1ccccc1C(=O)OCC1(C)CO1 (stereo not given) | 105%
COc1cc(-c2nc(SC(C)C)nc(Nc3ccccc3C)c2C#N)cc(OC)c1OC | 102%
FCOC(C(F)(F)F)C(F)(F)F | 103%
OC[C@@H](O)[C@@H](O)CO | 104%
COc1cccc(Nc2nc(NCCO)c3ccccc3n2)c1 | 78.2%
COc1ccc(/C=C2\SC(=O)N(CN3CCN(c4cc5c(cc4F)c(=O)c(C(=O)O)cn5C4CC4)CC3)C2=O)cc1 | 97.2%
COc1ncnc2c1ncn2C/C(Br)=C(\Br)CCl | 53.7%
Brc1ccc(SCN(CSc2ccc(Br)cc2)Cc2ccccc2)cc1 | 91.2%
O=C1CN2CCC1C/C2=C\c1ccnc2c(Cl)cccc12 (stereo not given) | 108%
COc1nc2c(cc1S(=O)(=O)c1ccccc1)CCc1c-2cnn1-c1ccccc1 | 86.6%
